AC50 and outcome data for 35 compounds are collected here from PubChem BioAssay (EPA / NIEHS).

“And” between values parts separate entries of the source, which are not always exact repeats. Equal entries are not always repeated. Some structures have more than one record in an assay (separate samples or runs), and their calls can disagree. The source made the active and inactive calls. How the source made its calls: active means hit-call score of the fitted dose curve at least 0.9, where 1 is the maximum; inactive means score below 0.9.

Read-out in the assay: Matrix Metallopeptidase 3 (MMP3), MMP3 (gene 4314)
Briefly: BSK_BF4T_MMP3: BioMAP Diversity Plus: BF4T Assay for Matrix Metallopeptidase 3 (MMP3) Biomarker Activity (AID 2284271). The settings on record: primary human bronchial epithelial cells with fibroblasts. As for the experimental part: BSK_BF4T is a cell-based, multiplexed-readout assay that uses bronchial epithelial cells and dermal fibroblasts, a human vascular primary cell, with measurements taken at 24 hours after chemical dosing in a microplate: 96-well plate.BSK_BF4T_MMP3 is an assay component measured in the BSK_BF4T assay. It measures MMP-3 antibody related to regulation of gene expression using ELISA technology.Data from the assay component BSK_BF4T_MMP3 was analyzed at the endpoint, BSK_BF4T_MMP3, in the positive analysis fitting direction relative to DMSO as the negative control and baseline of activity. Using a type of binding reporter, gain or loss-of-signal activity can be used to understand protein changes. To generalize the intended target to other relatable targets, this assay endpoint is annotated to the 'protease' intended target family, where the subfamily is 'matrix metalloproteinase'.
The levels of cell surface (or secreted, indicated by the prefix "s") biomarker endpoints were measured by ELISA. Overt cytotoxicity to cells in confluent adherent cultures (all systems other than the BT system) was assessed by measuring total protein levels using sulforhodamine B (SRB) staining in parallel cultures at the time of biomarker measurements, indicated as SRB endpoints. For proliferation assays for adherent cell types, individual cell types are cultured at sub-confluence and relative cell numbers quantified by SRB staining at time points optimized for each system (48 h: 3C and CASM3C systems; 72 h: BT and HDF3CGF systems; 96 h: SAg system). SRB was performed by staining cells with 0.1% SRB after fixation with 10% TCA and reading wells at 560 nm.Viability and proliferation of PBMC (T cells) was quantified by Alamar Blue reduction for the SAg and BT systems. For PBMC viability (referred to as PBMC Cytotoxicity within the assay endpoint names), cells were plated (75,000/well in a 96-well plate) and then chemical samples added for 1 h before addition of activators, SEB and TSST-1 (20 ng/mL final concentration each). Cells were incubated for 90 h. Then, Alamar Blue (20 uL/well) (Invitrogen, Cat DAL1100) was added for 6 h, and the plates were read with a fluorescence microplate reader at 546/580 nm (excitation/emission). For PBMC proliferation, cells were plated and activated as above but incubated for only 16 h prior to addition of Alamar Blue. Plates were read after 6 h.
Take `O=C(O)C(F)(F)C(F)(F)C(F)(F)C(F)(F)C(F)(F)C(F)(F)C(F)(F)C(F)(F)Cl`: the AC50 (commonly the concentration giving half of the maximal activity seen) was 52.7 µM (active) and 55.1 µM (active).

Turning to `O=S(=O)(OCC(F)F)C(F)(F)F`, the outcome was inactive.

For the compound `O=C(CC(=O)C(F)(F)C(F)(F)F)C(F)(F)F`, the result was inactive.

Take `O=C(O)C(F)(F)C(F)(F)C(F)(F)C(F)(F)C(F)(F)C(F)(F)C(F)(F)C(F)(F)C(F)(F)C(F)(F)C(F)(F)C(F)(F)C(F)(F)F`: the half-maximal activity concentration (AC50) is 1.68 µM (active) and the outcome was inactive.

`N=C(N)C(F)(F)C(F)(F)C(F)(F)C(F)(F)C(F)(F)C(F)(F)C(F)(F)F`: the result was inactive and the AC50 is 33.6 µM (active).

Regarding `O=C(O)C(F)(F)C(F)(F)C(F)F`, the outcome was inactive.

On to `Cc1ccc(S(=O)(=O)OCC(F)(F)C(F)(F)C(F)(F)C(F)(F)C(F)(F)C(F)F)cc1`, for which the outcome was inactive.

As to `O=S(=O)(OCCOC(F)(F)F)C(F)(F)F`, the outcome was inactive.

Turning to `C=CC(=O)OCC(F)(F)C(F)(F)C(F)(F)C(F)(F)C(F)(F)C(F)(F)C(F)(F)F`, the result was inactive.

With `O=S(=O)(O)C(F)(F)C(F)(F)C(F)(F)C(F)(F)C(F)(F)C(F)(F)C(F)(F)F`, the AC50 is 15.6 µM (active) and the result was inactive.

With `C=CC(=O)OCC(F)(F)C(F)(F)C(F)(F)C(F)(F)COC(=O)C=C`, the AC50 is 55.4 µM (active) and 6.99 µM (active).

On to `FC(F)(F)C(F)(F)C(F)(F)C(F)(F)CCI`, for which the half-maximal activity concentration (AC50) was 8.85 µM (active) and the result was inactive.

Consider `FC(F)(F)C(F)(F)C(F)(F)N(C(F)(F)C(F)(F)C(F)(F)F)C(F)(F)C(F)(F)C(F)(F)F`, for which the result was inactive.

For `C=C(C)C(=O)OCC(F)(F)C(F)(F)C(F)(F)C(F)(F)C(F)(F)C(F)(F)C(F)(F)F`, the result was inactive.

Turning to `O=C(O)C(F)(OC(F)(F)C(F)(OC(F)(F)C(F)(OC(F)(F)C(F)(F)C(F)(F)F)C(F)(F)F)C(F)(F)F)C(F)(F)F` (stereo not given), the outcome was inactive.

Turning to `OCC(F)(F)C(F)(F)C(F)(F)C(F)F`, the result was inactive.

With `FC(F)(F)C(F)(F)C(F)(F)C(F)(F)C(F)(F)C(F)(F)C(F)(F)C(F)(F)F`, the result was inactive.

As for `O=C(O)C(F)(F)C(F)(F)C(F)(F)C(F)(F)C(F)(F)C(F)(F)C(F)(F)C(F)(F)C(F)(F)C(F)F`, the half-maximal activity concentration (AC50) was 30 µM (active) and the outcome was inactive.

In the case of `C=C(C)C(=O)OCC(F)(F)C(F)(F)C(F)(F)F`, the result was inactive.

For the compound `O=C(O)C(F)(OC(F)(F)C(F)(OC(F)(F)C(F)(F)C(F)(F)F)C(F)(F)F)C(F)(F)F` (stereo not given), the outcome was inactive.

In the case of `O=C(O)C(F)(F)C(F)(F)C(F)(F)C(F)(F)F`, the result was inactive.

In the case of `O=C(Cl)C(F)(F)C(F)(F)C(F)(F)C(F)(F)C(F)(F)C(F)(F)C(F)(F)C(F)(F)F`, the outcome was inactive.

`FC(F)(F)C(F)(F)C(F)(F)C(F)(F)C(F)(F)CCI`: the result was inactive.

For `C=CC(F)(F)C(F)(F)C(F)(F)C(F)(F)C(F)(F)C(F)(F)C(F)(F)C(F)(F)F`, the result was inactive.

Take `FC(F)(F)C(F)(F)C(F)(F)C(F)(F)C(F)(F)C(F)(F)C(F)(F)I`: the result was inactive.

Take `FC(F)(F)C(F)(F)CNCC(F)(F)C(F)(F)F`: the outcome was inactive.

In the case of `OCC(F)(F)C(F)(F)C(F)(F)C(F)(F)C(F)(F)C(F)(F)F`, the outcome was inactive.

Regarding `OCC(F)(F)C(F)(F)C(F)(F)F`, the outcome was inactive.

For `CCCCCCCCC(F)(F)C(F)(F)C(F)(F)C(F)(F)C(F)(F)C(F)(F)F`, the result was inactive.

On to `O=C(O)C(F)(F)C(F)(F)C(F)(F)C(F)(F)C(F)(F)C(F)(F)C(F)(F)C(F)(F)C(F)(F)C(F)(F)C(F)(F)C(F)(F)F`, for which the result was inactive.

`OCC(F)(F)C(F)(F)C(F)(F)C(F)(F)C(F)(F)C(F)F`: the result was inactive.

On to `CCO[Si](CCC(F)(F)C(F)(F)C(F)(F)C(F)(F)C(F)(F)C(F)(F)F)(OCC)OCC`, for which the result was inactive.

Regarding `O=C(O)C(F)(F)C(F)(F)C(F)(F)F`, the outcome was inactive.

Take `O=C(O)C=C(C(F)(F)F)C(F)(F)F`: the result was inactive.

With `C=CC(F)(F)C(F)(F)C(F)(F)C(F)(F)C(F)(F)C(F)(F)C(F)(F)C(F)(F)C=C`, the outcome was inactive.
